Source: PubChem BioAssay AID1851 (National Center for Advancing Translational Sciences (NCATS), 2009)
Where “and” joins values, the source holds several entries; their conditions need not be identical. Equal entries are not always repeated. The whole screen tested about 16,000 compounds, of which about 5,700 (36%) were called active. Another 24% or so got no clear call; they are omitted. This is one part of the list. Values without a mark were called inactive. Calls come from the whole dose curve; as a rule, active = well fitted curve in the direction sought with a large enough effect; inconclusive = small, poorly fitted or top-dose-only effect, or effect the other way; inactive = no such curve, though single readings can be large or run the other way.

molecular target: Cytochrome P450 1A2 (Homo sapiens) (UniProt P05177); test: Cytochrome panel assay with activity outcomes; details: recombinant CYP, pro-luciferin dealkylation, luminescence, p450-cyp1a2; series mostly up to 57.1 µM; activity, negative = inhibition: at the top concentration
% is set by controls: 0 for no effect and ±100 for the full control effect.

Chain of Cytochrome P450 1A2 (Homo sapiens) (P05177 whole entry, looked up): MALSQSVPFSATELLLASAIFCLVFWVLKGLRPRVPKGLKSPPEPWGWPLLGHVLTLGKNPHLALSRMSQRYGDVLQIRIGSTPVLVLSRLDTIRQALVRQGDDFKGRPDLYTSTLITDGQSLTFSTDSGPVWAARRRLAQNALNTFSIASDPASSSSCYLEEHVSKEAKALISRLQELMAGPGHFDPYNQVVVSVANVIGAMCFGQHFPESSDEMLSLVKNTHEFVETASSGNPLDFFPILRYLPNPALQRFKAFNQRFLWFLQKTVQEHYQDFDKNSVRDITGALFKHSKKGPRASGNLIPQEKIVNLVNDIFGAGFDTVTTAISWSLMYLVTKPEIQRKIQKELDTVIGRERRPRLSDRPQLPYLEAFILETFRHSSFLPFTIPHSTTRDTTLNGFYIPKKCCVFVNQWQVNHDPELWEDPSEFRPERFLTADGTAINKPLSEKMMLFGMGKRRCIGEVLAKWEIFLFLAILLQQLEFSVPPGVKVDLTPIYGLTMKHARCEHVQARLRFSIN

SMILES	activity, negative = inhibition	AC50
NCC[C@H](O)C(=O)N[C@H]1C[C@@H](N)[C@@H](O[C@H]2O[C@@H](CN)[C@@H](O)[C@@H](O)[C@@H]2N)[C@@H](O[C@H]2O[C@@H](CO)[C@@H](O)[C@@H]2O)[C@@H]1O	-8.71% [at 25.6 µM]	
O=C1C=CC(=O)c2c1ccc1c2ccc2ccccc21		0.794 µM (active)
CC[C@@]1(O)C(=O)OCc2c1cc1n(c2=O)Cc2cc3c(NC(=O)CN)cccc3nc2-1	-12.3% [at 2.29 µM]	
O=C(O)C[O][Sb][O]CC(=O)O	-7.83% [at 2.29 µM]	
C=CCN1C(=O)c2ccccc2Sc2ccc(C(=O)N3CCC4(CC3)OCCO4)cc21	-5.85%	
C[C@]1(O)CC[C@H]2[C@@H]3[C@@H](O)CC4=CC(=O)CC[C@@]4(C)[C@H]3CC[C@]21C	1.44% [at 2.29 µM]	
Cn1ccnc1	4.4%	
CCC[C@@](C)(COC(N)=O)COC(=O)NC(C)C	0.255% [at 25.6 µM]	
Cc1cc(=O)n(-c2ccccc2)n1C		inactive
O=C1C=C2C=C[C@H]3C[C@@]2(O1)[C@H]1CCCCN31	-3.52% [at 25.6 µM]	
N[C@H](C(=O)O)c1cc(=O)[nH]o1	4.36%	
CCCN1CCC[C@@H]2Cc3nc(N)ncc3C[C@H]21	5.61%	
COC(=O)C(O)(c1c(C)[nH]c2ccccc12)C(F)(F)F (centres undefined)		15.8 µM (active)
COc1cc(CNC(=O)CCCC/C=C\C(C)C)ccc1O		1.58 µM (active)
Cc1ccccc1-c1cncnc1NCCc1cnc[nH]1		5.01 µM (active)
N#Cc1ccc(CN2CCCC3(CCN(C(=O)Oc4ccccc4)CC3)C2)cc1	-6.6%	
C=C1C/C(=C\C)C(=O)O[C@@H]2CCN3CC=C(COC(=O)[C@@]1(C)O)[C@H]23	-3.75% [at 25.6 µM]	
CCCCCCN=Cc1c(O)n(C)c(=O)n(C)c1=O		12.6 µM (active)
O[Si@](CCCN1CCCCC1)(c1ccc(F)cc1)C1CCCCC1	-13.9%	
Cc1cc(C)nc(NC2=NCCS2)n1		12.6 µM (active)
N#CCCCC[N+]12CN3CN(CN(C3)C1)C2	15% [at 2.29 µM]	
COC(=O)[C@@H]1[C@@H](O)[C@@]2(O)c3c(OC)cc(OC)cc3O[C@@]2(c2ccc(OC)cc2)[C@H]1c1ccccc1	-2.88% [at 11.4 µM]	
CCC(=O)Nc1ccc(N2CCN(CC)CC2)c(Cl)c1	5.31%	

SMILES	activity, negative = inhibition	AC50
CNCC/C=C\c1cccnc1	-18.5%	
CC[C@@]1(O)C(=O)OCc2c1cc1n(c2=O)Cc2cc3ccccc3nc2-1		2.51 µM (active)
CS(=O)(=O)N1CCC2(CC1)CN(Cc1ccncc1)C2	-10.1%	
COc1ccc(OC)c([C@H](O)[C@H](C)N)c1		inactive
O=NN(Cc1ccc(Cl)cc1)[C@@H](C(=O)O)c1ccccc1		5.01 µM (active)
C/C(=N\OC(=O)NC(C)C)c1sc(-c2ccccc2)nc1C		2 µM (active)
CC(C)CN1CCC2(CC1)CCN(S(C)(=O)=O)CC2	-17.4%	
Clc1ccc(C2=CCC[C@H]3CC[C@@H]2N3)cn1		15.8 µM (active)
C[C@@H]1O[C@H](O[C@@H]2CC[C@@]3(C=O)[C@H]4CC[C@@]5(C)[C@@H](C6=CC(=O)OC6)CC[C@@]5(O)[C@@H]4CC[C@]3(O)C2)C[C@H](O)[C@@H]1O	-3.45% [at 25.6 µM]	
COc1ccc(NC(=O)N2CCCC3(CCN(C(=O)Oc4ccccc4)CC3)C2)cc1		12.6 µM (active)
COc1cc(CN2CCN(C(=O)COc3ccccc3)CC2)cc(OC)c1OC	21.8%	
Cc1ccc(S(=O)(=O)NCC2CCC(C(=O)N3CCC4(CC3)OCCO4)CC2)cc1 (centres undefined)	-4.19%	
O=C(c1ccncc1)N1CCC2(CC1)CN(Cc1ccccc1)C2		inactive
CCSc1nnc(C(N)Cc2ccccc2)o1 (centres undefined)	-7.56%	
COc1cc(C=C(C#N)C#N)cc(O)c1O		12.6 µM (active)
O=C(NCP(=O)(O)O)c1cccnc1	-11.9% [at 11.4 µM]	
CC[C@@H](CO)Nc1nc(NCc2ccccc2)c2ncn(C(C)C)c2n1		12.6 µM (active)
CN1CCN(c2ccc3ccccc3n2)CC1		10 µM (active) and 3.16 µM (active)
c1ccc(CN2CC[C@@]3(CCCNC3)C2)cc1	-5.11%	
CCOC(=O)c1c(NC(=O)C(c2ccccc2)c2ccccc2)sc2c1C1CCN2CC1	-3.75%	
CC(C)C(=O)CP(=O)(O)O	-6.25% [at 11.4 µM]	
CC(C)[C@]1(O)[C@@H](OC(=O)c2ccc[nH]2)[C@]2(O)[C@@]3(C)C[C@@]4(O)O[C@@]5([C@H](O)[C@@H](C)CC[C@]35O)[C@]2(O)[C@]41C	-17.2% [at 2.29 µM]	
CC(=NCCN1CCOCC1)c1c(O)n(Cc2ccccc2)c(=O)[nH]c1=O	-26.8%	

SMILES	activity, negative = inhibition	AC50
c1cncc(CNc2cc(-c3ccc4c(c3)OCO4)ncn2)c1		0.251 µM (active)
CCC1(CC)C(=O)C=CNC1=O	-8.09% [at 25.6 µM]	
C[C@]12CC[C@H](O)CC1=CC[C@@H]1[C@H]2CC[C@]2(C)C(=O)CC[C@H]12	-11.6%	
CCCCc1nc2ccccc2c(=O)n1-c1ccc(Cl)cc1[N+](=O)[O-]	-25.1%	
COc1cc2c3cc1Oc1c(O)c(OC)cc4c1[C@@H](Cc1ccc(cc1)Oc1cc(ccc1O)C[C@H]3N(C)CC2)N(C)CC4	-8.21% [at 11.4 µM]	
CN(C)C=C1C(=O)N(C2CCCCC2)C(=O)N(C2CCCCC2)C1=O	-7.85%	
COc1ccc(C2SCC(=O)Nc3c2c(C)nn3C2CCOC(C)(C)C2)cc1 (centres undefined)	-2.75%	
CCC(=Nc1cc(OC)ccc1OC)c1c(O)[nH]c(=O)[nH]c1=O		14.1 µM (active)
O=c1[nH]c(=O)n(CCc2ccc(F)cc2)c(O)c1C=NCCCN1CCOCC1	-8.06%	
O=C(Nc1cccc2ccccc12)c1nn(C23CC4CC(CC(C4)C2)C3)cc1Br	-12.6%	
CN(C)c1ccc(NC(=O)CN2C(=O)CN=C(c3ccccc3)c3ccccc32)cc1		10 µM (active)
Fc1ccc(CCNCc2ccc(Cl)c(Cl)c2)cc1		2.24 µM (active)
C[C@@]12CC[C@@H]3[C@H](CCC4=CC(=O)CC[C@]43C)[C@@H]1CC[C@@H]2C(=O)COS(=O)(=O)c1ccc(Br)cc1	-3.63% [at 11.4 µM]	
O=C(O)C(C(=O)O)P(=S)(S)c1ccccc1 (centres undefined)	-13.3% [at 11.4 µM]	
C[C@@]12CC[C@@H]3[C@H](CCC4=CC(=O)CC[C@]43C)[C@@H]1CC[C@@H]2C(=O)Cn1cnc2c(=S)nc[nH]c21	-15.8% [at 11.4 µM]	
C/C(=C\C=C/[C@@H](C)C(=O)O)[C@H]1CN[C@H](C(=O)O)[C@@H]1CC(=O)O	-14.8%	
NCCP(=O)(O)O	-12.9% [at 11.4 µM]	
CC[C@]1(c2cccc(O)c2)CCCCN(C)C1	-7.06% [at 25.6 µM]	
OC1(c2ccc(Cl)cc2)CCN(Cc2c[nH]c3ccccc23)CC1		31.6 µM (active)
O=C(c1cc(=O)[nH]c2ccc(Br)cc12)N1CCC2(CC1)OCCO2	7.44%	
CN(C)CCC(=O)[C@@]1(O)CC[C@H]2[C@H]3CC=C4C[C@@H](O)CC[C@]4(C)[C@H]3CC[C@]21C	-5.71% [at 11.4 µM]	
CC[C@]1([C@H]2O[C@@H]([C@@H]3O[C@](O)(CO)[C@@H](C)C[C@H]3C)C[C@H]2C)CC[C@@H]([C@]2(C)CC[C@@]3(C[C@@H](O)[C@@H](C)[C@@H]([C@H](C)[C@H](OC)[C@H](C)C(=O)O)O3)O2)O1	-4.88% [at 25.6 µM]	
Cc1ncsc1CCCl		31.6 µM (active)

SMILES	activity, negative = inhibition	AC50
CCOP(=O)(OCC)C(NC(=O)C(Cl)Cl)C(Cl)(Cl)Cl (centres undefined)	-3.49%	
Cc1c([C@@H](C)[C@H]2NC[C@H](C)C[C@@H]2O)ccc2c1C[C@@H]1[C@H]2CC=C2C[C@@H](O)CC[C@@]21C	1.34% [at 2.29 µM]	
C=C(C)[C@H]1CC[C@]2(C(=O)O)CC[C@]3(C)[C@@H](CC[C@H]4[C@@]5(C)CC[C@@H](O)C(C)(C)[C@@H]5CC[C@@]43C)[C@H]12	10.2% [at 25.6 µM]	
O=c1[nH]c(=O)n(CCC2=CCCCC2)c(O)c1C=Nc1cccc(F)c1	-0.302%	
Cc1cc(OCC(=O)OC(C)C)c2c3c(c(=O)oc2c1)CCCC3		3.55 µM (active)
CC(C)CNC(=S)NC1CC2CCCC(C1)N2Cc1ccco1 (centres undefined)	4.27%	
CCN(CC)C(=O)N[C@H]1C[C@H]2c3cccc4[nH]cc(c34)C[C@@H]2N(C)C1	-12.5%	
CN1C(=O)C(C2c3ccccc3C(=O)N2Cc2ccc([N+](=O)[O-])cc2)C(=O)N(C)C1=O (centres undefined)	-15.7%	
CC(=O)[C@]1(O)CC[C@@H]2[C@H]3C[C@@H](C)C4=CC(=O)CC[C@@]4(C)[C@H]3[C@@H](O)C[C@]21C	-1.99% [at 2.29 µM]	
COc1ccccc1CN1CCCC2(CCN(C(=O)Oc3ccccc3)CC2)C1	-16.8%	
CC(C)CN1CC2(CCN(C(=O)c3ccncc3)CC2)C1	-7.67%	
CC(C)CN1CCC2(CC1)CCN(C(=O)Oc1ccccc1)CC2	14.7%	
CC(C)NC(=O)N1CCC2(CC1)CCN(C(=O)Oc1ccccc1)CC2	3.33%	
COc1ccc2c3c1O[C@@H]1C(=O)CC[C@@]4(O)[C@@H](C2)N(CC2CC2)CC[C@]314	-8.78%	
Cc1ccc(N2C(=O)/C(=C/N3CCN(C(=O)c4ccco4)CC3)C(=O)NC2=S)cc1C	-23.4%	
CCOC(=O)Cn1cc(C(=O)c2ccccc2F)c2ccccc21		3.55 µM (active)
CN1CCc2cccc(Cl)c2CC1	-19.4%	
CC(=O)O[C@H]1C[C@@H](O[C@@H]2[C@H](C)O[C@H](O[C@@H]3[C@H](C)O[C@H](O[C@@H]4CC[C@@]5(C)[C@@H](CC[C@]6(C)[C@]5(C)C[C@H](O)[C@]5(C)[C@@H](C7=CC(=O)OC7)CC[C@@]56O)C4)C[C@@H]3O)C[C@@H]2O)O[C@@H](C)[C@H]1O[C@H]1O[C@@H](CO)[C@@H](O)[C@@H](O)[C@@H]1O	0.0883% [at 25.6 µM]	
c1ccc(C[N+]23CN4CN(CN(C4)C2)C3)cc1	-10.1% [at 2.29 µM]	
O=C(O)[C@H]1CCN1	0.0533%	
